Results as given in ChEMBL document CHEMBL4513216, “Probing the Open Global Health Chemical Diversity Library for Multistage-Active Starting Points for Next-Generation Antimalarials” (ACS Infect Dis, 2020).
Hit rate of the full screen: of about 68,000 compounds, about 2,700 (4%) showed an effect of 50% or more. The full list was thinned out, with strong results kept by preference.

test system: Plasmodium berghei; experiment: Screen against P. berghei liver stage (PbLuc), transformed with Luciferase, at 2uM; assay type: functional, HepG2; conditions: tested at 2 uM

Row | SMILES | INHIBITION [%]
1 | O=C(Cn1cnc(-c2cccs2)cc1=O)Nc1cccnc1 | -8.7
2 | Cc1cccc(NC(=O)N2CCC3(CC(=O)N(c4ccsc4)C3)C2)c1 (centres undefined) | 1.29
3 | CCC(C(=O)NCC1=CCCN(C)C1)c1ccccc1 (centres undefined) | -52.88
4 | NC(=O)COc1cccc(CN2CCCC2c2ccc[nH]2)c1 (centres undefined) | -4.58
5 | CN(C)S(=O)(=O)N1CCC2(COCc3cnc(-c4cccnc4)nc32)C1 (centres undefined) | 19.51
6 | CSc1cccc(CN(C)C(=O)Nc2nc(C)n(C)n2)c1 | 4.12
7 | C[C@H]1C[C@@H]2CCN(Cc3ccccn3)C[C@H]2O1 | 0.78
8 | COc1cccn(CC(=O)N(C)CCCOc2c(C)cccc2C)c1=O | -30.49
9 | CC(C)[C@@H]1CN(C(=O)CN(C)Cc2ccc(F)cc2)C[C@H]1C(=O)O | 72.49
10 | COc1ccc(-c2ccc(C(=O)NS(C)(=O)=O)c(F)c2)c(F)c1 | -27.53
11 | CC(O)c1cccc(OCc2ccon2)c1 (centres undefined) | 46.28
12 | CN(C)CCC1CCN(Cc2ccn(C)c(=O)c2)CC1 | 16.84
13 | CN(C)c1ccc(CCCNC(=O)NCC(O)c2ccsc2)cc1 (centres undefined) | 34.55
14 | COCCN1CCN(c2nc(O)cc(Cc3ccccc3F)n2)CC1 | -35.66
15 | CN(Cc1ccncc1)C1COC2(CCN(Cc3nccn3C)CC2)C1 (centres undefined) | 64.31
16 | Cc1nc(C2CCCN(C(=O)Cn3ccccc3=O)C2)sc1C (centres undefined) | 14.77
17 | COc1cccc(-c2cc(C(=O)NCCCn3cnnc3)[nH]n2)c1 | -48.78
18 | O=C(c1ccncc1)N1C[C@H]2CC[C@@H](C1)N(C(=O)N1CCOCC1)C2 | -58.5
19 | O=S(=O)(NCCCn1cncn1)c1ccc2c(c1)CCC2 | 54.99
20 | O=C1OCCN1CCNC(=O)C1(N2CCCCC2)Cc2ccccc2C1 | 51.96
21 | Cc1noc(C(C)N2CCN(CCn3ccccc3=O)CC2)n1 (centres undefined) | 25.78
22 | CC(=O)N1N=C(c2ccco2)OC1C(=O)NCCc1ccc(F)cc1 (centres undefined) | 58.6
23 | CCN1CCO[C@@H]2CN(C(=O)NCc3ccccc3)CC[C@@H]2C1 | 0.15
24 | COc1ccccc1CN(CC1CCCO1)C(=O)c1scnc1C (centres undefined) | 21.54
25 | COc1cccc(CCC2CCCN(C(C)=O)C2)c1 (centres undefined) | 79.21
26 | COc1cccc(OCC2CCCN(C(=O)CCCn3cccn3)C2)c1 (centres undefined) | 31.51
27 | Cc1nc(N2CCOc3ccc(CO)cc3C2)c2nc(C)oc2n1 | 34.52

Row | SMILES | INHIBITION [%]
28 | COCCN1CCC2(CCC1=O)CN(c1ccnc(SC)n1)CCN2C (centres undefined) | 1.85
29 | Cn1cnc2c1CCN(Cc1csc(Cc3ccccc3)n1)C2 | 33.61
30 | O=C(NCc1ccc(Br)c(F)c1)Nc1cn[nH]c1 | 2.31
31 | CC(C(=O)Nc1ccnn1C(C)C)N1CCN(Cc2ccon2)CC1 (centres undefined) | 62
32 | Cc1cc(C)n2ncc(CN3CCC(Cn4cc(CO)nn4)CC3)c2n1 | 64.9
33 | CC(C)Cc1noc(CNc2cccc(-c3nnnn3C)c2)n1 | -45.29
34 | Clc1ccccc1OC1CN(CC2CCOC2)C1 (centres undefined) | -14.36
35 | O=C(COCC1CC1)N1CCCC(n2ccnc2)C1 (centres undefined) | 67.53
36 | NC(=O)c1cc2c(nc1CC1CCCCO1)CCC2 (centres undefined) | 38.83
37 | CN(Cc1ccc(O)cc1)C(=O)NC1CCCN(c2ncccn2)C1 (centres undefined) | 36.95
38 | CCn1c(C2CCN(C(=O)c3cc(Cl)no3)CC2)nn(C)c1=O | 13.76
39 | CC(C)CN(C)Cc1nc2c(cnn2C)c(=O)[nH]1 | -29.44
40 | CC(C)c1nccn1C1CCCN(C(=O)c2ccc3c(c2)COC3)C1 (centres undefined) | 54.28
41 | Cc1cnc(N2CC3(CCN(C(=O)c4ccoc4)C3)C2)nc1 | -18.49
42 | CCc1nccn1-c1cncc(C2CCCN2Cc2cccnc2)n1 (centres undefined) | 18.91
43 | O=C(c1cccnc1O)N1CCN(Cc2ccccc2F)CC1 | -24.15
44 | Cc1cnc(N2CCC3(CC2)CN(c2ccsc2)C(=O)CO3)nc1 | -38.48
45 | O=S(=O)(NCc1ccccc1)Nc1ccc(-n2cncn2)cc1 | 4.12
46 | CNS(=O)(=O)CCCn1nnc(-c2ccc(F)c(C)c2)n1 | 31.66
47 | CC(C)(C)C(=O)N1CCC(n2nc(-c3ccco3)ccc2=O)CC1 | 17.8
48 | Nc1nnc(CCNc2ncnc3c2CCN(C(=O)C2CC2)C3)s1 | 11.9
49 | CCNC(=O)C(C)NC(=O)Nc1ccccc1Cl (centres undefined) | 12.43
50 | CS(=O)(=O)CCN(CCCO)C1CCc2ccccc21 (centres undefined) | 14.3
51 | Cn1ccnc1CN1CCN(CC(O)c2ccc(F)cc2)CC1 (centres undefined) | -10.66
52 | COc1ccc2c(c1)C1(CCN(Cc3cnn(C)c3)CC1)N(C)CC2 | 21.14
53 | CCn1cnnc1CNC(=O)c1ccc(Cl)cc1F | 39.32
54 | Cc1noc(C)c1-c1cncc(C2CCCN2Cc2cn(C)cn2)n1 (centres undefined) | 50.32
